A selection: hits, their analogues and other compounds. The true share with any hit is near 9.7%.
WNV NS2B-NS3 inh: inhibitors of West Nile virus NS2B-NS3 protease; WNV NS2B-NS3 protease, fluorogenic substrate Ex360/Em465; stronger effect = lower value; z-score (concentration not given with the values); 65,000 compounds, 0.18% hits; in the data active = z-score below about -3
A340 absorber: compounds absorbing at 340 nm; compound absorbance at 340 nm, fold over control; fold change at 10 µM; 65,000 tested, under 10 active; AID 708;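 active = at 10 µM dose, initial 340 nm absorbance at least 2 fold that of control wells; inactive = change under 2 fold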;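 also: initial absorbance extrapolated from kinetic A340 decline of NADH oxidation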
M1 agonist: M1 muscarinic receptor agonism | CHO-M1 cells, Fluo-4 calcium fluorescence, agonist mode; stronger effect = higher value | B-score at 10 µM | 64,000 compounds, 3% hits | AID 626;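 active = fluorescence rise, raw or as B-score row- and column-corrected plate score, outside the 99.7% band of its plate's samples, either direction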
Autofluor 339: intrinsic fluorescence of library compounds, ex339/em460 – biochemical, MLSMR library, data from DPM-DC assay, artefact control, profiling panel; compound autofluorescence, ex339/em460 nm, NADH buffer; stronger effect = higher value; 1 = no-compound wells, NADH background; fluorescence fold increase at 10 µM; 65,000 compounds, 5.5% hits; AID 709;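 active = at 10 µM, mean starting fluorescence two-fold or more over control wells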;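 also: signal is the first read of a kinetic run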
BAP1 inh: human BAP1 deubiquitinase inhibition; 72,000 compounds, 0.48% hits; calls only at 20 µM; recombinant BAP1, Ub-AMC hydrolysis fluorescence kinetic; stronger effect = lower value;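 active = activity remaining at or below 50% of control, provided the compound also passes the data quality filters; inactive = the rest, including low values that fail the filters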
M1 antagonist: blocks the rat M1 muscarinic receptor response to acetylcholine. B-score at 10 µM. AID 628. P08482. CHO-M1 cells, Fluo-4 calcium, ACh EC80 antagonist mode; stronger effect = lower value. 64,000 compounds, 3.4% hits;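 active = calcium fluorescence response, raw or row-and-column corrected B-score, differing from the plate sample mean either way at a set confidence level, mostly lower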
Target sequence (P08482 whole entry, looked up): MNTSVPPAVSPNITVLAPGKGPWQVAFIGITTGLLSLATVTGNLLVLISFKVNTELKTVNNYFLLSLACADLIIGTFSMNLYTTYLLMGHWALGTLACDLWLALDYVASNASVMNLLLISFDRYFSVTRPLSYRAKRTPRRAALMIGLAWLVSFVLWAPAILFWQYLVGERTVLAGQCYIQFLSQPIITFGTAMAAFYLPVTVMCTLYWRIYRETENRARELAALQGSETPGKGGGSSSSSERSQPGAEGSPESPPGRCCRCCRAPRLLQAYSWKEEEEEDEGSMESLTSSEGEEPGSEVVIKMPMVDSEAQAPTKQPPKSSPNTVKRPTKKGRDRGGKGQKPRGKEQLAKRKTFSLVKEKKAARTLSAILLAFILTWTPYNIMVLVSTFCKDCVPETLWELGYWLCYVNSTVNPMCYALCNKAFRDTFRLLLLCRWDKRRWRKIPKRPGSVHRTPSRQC
M1 ag confirm: rat M1 muscarinic agonism, confirmation; shares compounds with M1 agonist; CHO-M1 cells, Fluo-4 calcium fluorescence, agonist mode; actives lie on both sides; fluorescence change (max-min) at 10 µM; 1,700 compounds, 19% hits; AID 1488;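 active = fluorescence change differs from the solvent-only DMSO control mean at a set confidence level in both duplicate runs; inconclusive = differs from solvent-only control mean in just one of two runs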;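 also: an EC20 dose of acetylcholine follows compound addition during the same imaging run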
M4 ag counter: counter-screen for M1 agonists: activity at rat M4 receptor | shares compounds with M1 agonist | CHO M4/Gqi5 cells, Fluo-4 calcium fluorescence, agonist mode; actives lie on both sides | fluorescence change (max-min) at 10 µM | 1,700 compounds, 9% hits;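 active = fluorescence change differing from the plate's solvent-only control wells at 99.7% confidence in both duplicates, whether higher or lower; inconclusive = differs from solvent controls in only one of two duplicates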
Large screens that a line does not name were inactive (follow-up assays come after a bar, where shown).

O=C(NCC1CCCO1)c1ccccc1-c1nc(-c2ccccc2)no1 (stereo not given)	M1 agonist 2.4 | M1 ag confirm inactive | M4 ag counter inconclusive
Cc1cc(NCCO)n2c(nc3ccccc32)c1C#N	none (no result: WNV NS2B-NS3 inh, A340 absorber, M1 agonist, Autofluor 339, M1 antagonist)
COc1cc2[nH]c(=O)n(CCCCCC(=O)N3CCN(c4ccccn4)CC3)c(=O)c2cc1OC	M1 agonist 7.2 | M1 ag confirm inactive | M4 ag counter inactive
O=C(Cn1nnc(-c2ccccc2)n1)OCc1csc(-c2ccccc2)n1	M1 agonist 14 | M1 ag confirm inactive | M4 ag counter inactive
CCCCOc1ccc(-c2nnc(-c3ccncc3)o2)cc1	M1 agonist 2.7, Autofluor 339 3 | M1 ag confirm inactive | M4 ag counter inconclusive
CCN(CC)C(=O)CSc1ncnc2c1nnn2-c1ccc(F)cc1	none
N=c1c(C(=O)NCc2ccc(F)cc2)cc2c(=O)n3ccccc3nc2n1CC1CCCO1 (stereo not given)	M1 agonist 3.7, Autofluor 339 3.9 (not shown: BAP1 inh) | M1 ag confirm 90 | M4 ag counter inconclusive
O=c1oc2ccccc2cc1-c1cn2ccccc2n1	none (no result: WNV NS2B-NS3 inh, A340 absorber, M1 agonist, Autofluor 339, M1 antagonist)
CCOc1ccc2nc(NCCNC(=O)CC)c(C#N)cc2c1	M1 agonist 9.7, Autofluor 339 3.8 | M1 ag confirm 133 | M4 ag counter inactive
CC(=O)Nc1nc(C)c(-c2csc(Nc3ccc(O)cc3)n2)s1	M1 agonist 6.4, M1 antagonist -2 | M1 ag confirm inactive | M4 ag counter inconclusive
O=C(NCC(=O)N(c1ccccc1)C(C(=O)NC1CCCCC1)c1ccncc1)c1ccco1 (stereo not given)	M1 agonist 2.5 | M1 ag confirm inactive | M4 ag counter inconclusive
O=C(NCCc1ccc(Cl)cc1)C1CCN(S(=O)(=O)N2CCCCC2)CC1	M1 agonist 1.9 | M1 ag confirm inconclusive | M4 ag counter inactive
Cc1ccc(NS(=O)(=O)c2cc(C(=O)O)ccc2Br)cc1	none (no result: WNV NS2B-NS3 inh, A340 absorber, M1 agonist, Autofluor 339, M1 antagonist)
O=c1c2ccccc2c(C=Nc2ccc(Cl)cn2)c(O)n1-c1cc(Cl)ccc1N1CCOCC1	M1 agonist 15 (not shown: BAP1 inh) | M1 ag confirm inactive | M4 ag counter inactive
COc1ccc(OC)c(C(c2nnnn2C2CCCC2)N2CCN(c3ccccc3)CC2)c1 (stereo not given)	M1 agonist -1.7 | M1 ag confirm inactive | M4 ag counter inactive
O=S(=O)(c1ccc(Oc2ncnc3scc(-c4ccccc4)c23)cc1)N1CCOCC1	M1 agonist 7 (not shown: BAP1 inh) | M1 ag confirm inconclusive | M4 ag counter inconclusive
CCc1ccc(NC(=O)c2ccc3c(c2)C(=O)N(Cc2ccco2)C3=O)cc1	none
Cc1cccc(C)c1NC(=O)CCC(=O)O	none (no result: WNV NS2B-NS3 inh, A340 absorber, M1 agonist, Autofluor 339, M1 antagonist)
CCOC(=O)C1CCCN(Cc2nc(N)nc(Nc3ccc(Cl)cc3)n2)C1 (stereo not given)	none
O=C(c1cc2ccccc2oc1=O)N1CCN(Cc2ccc3c(c2)OCO3)CC1	none
CC(C)=C1C2C=CC1C1C(=O)N(c3ccc(Cl)cc3[N+](=O)[O-])C(=O)C21 (stereo not given)	none (no result: WNV NS2B-NS3 inh, A340 absorber, M1 agonist, Autofluor 339, M1 antagonist)
Cn1ncc([N+](=O)[O-])c1CC(=O)O	none (no result: WNV NS2B-NS3 inh, A340 absorber, M1 agonist, Autofluor 339, M1 antagonist)
CCOC(=O)N1CCC(NC(=O)c2cccc3c2C(=O)N(c2ccc(OC)cc2)C3)CC1	M1 agonist 2.5 | M1 ag confirm inconclusive | M4 ag counter inactive
Cc1ccc(CS(=O)(=O)CCC(=O)NCc2cccs2)cc1	M1 agonist 4 | M1 ag confirm inactive | M4 ag counter inactive
Cc1ccc2c(c1)nnn2C1CCN(CC(=O)Nc2ccccc2N2CCOCC2)CC1	M1 agonist 2.9 | M1 ag confirm inactive | M4 ag counter inactive
CCc1ccc2[nH]c(=O)c(CN(CCCN3CCOCC3)C(=O)Nc3ccccc3)cc2c1	none
CCCCOc1ccc(C(=O)Nc2ccncc2)cc1	M1 agonist 11, M1 antagonist -3.7 | M1 ag confirm inactive | M4 ag counter inconclusive
CS(=O)(=O)N(CC(=O)NCc1ccncc1)Cc1ccc(Cl)cc1	M1 agonist 2.2 | M1 ag confirm inactive | M4 ag counter inactive
CCOC(=O)C1=C(C)N(C)C(=S)NC1c1ccc(OC(=O)c2ccccc2)cc1 (stereo not given)	none (no result: WNV NS2B-NS3 inh, A340 absorber, M1 agonist, Autofluor 339, M1 antagonist)
CC1(C)Cc2c(c(-c3ccco3)[nH]c(=O)c2C#N)CS1	M1 agonist 24 | M1 ag confirm inactive | M4 ag counter inactive
COc1ccc(C2C(C(C)=O)=C(C)N=c3s/c(=C\c4cc(C)n(C)c4C)c(=O)n32)c(OC)c1 (stereo not given)	M1 agonist 144 | M1 ag confirm 458 | M4 ag counter inconclusive
CCOC(=O)c1c(NC(=O)COC)sc(C(C)=O)c1C	none
CCOC(=O)c1cc2c(=O)n3ccccc3nc2n(Cc2ccco2)c1=NC(=O)c1cccnc1	M1 agonist 6.2, Autofluor 339 2.2 (no result: BAP1 inh) | M1 ag confirm 146 | M4 ag counter inactive
O=C1NC(c2cccc3ccccc23)Nc2sc3c(c21)CCCC3 (stereo not given)	none (no result: WNV NS2B-NS3 inh, A340 absorber, M1 agonist, Autofluor 339, M1 antagonist)
COc1ccc(C(=O)Nc2ccc(Cl)cc2C(=O)NCc2ccco2)cc1OC	M1 agonist 13 | M1 ag confirm inactive | M4 ag counter inactive
CC1CC(C)CN(S(=O)(=O)c2ccc(C(=O)Nc3cccc(-c4nc5ccccc5s4)c3)cc2)C1 (stereo not given)	none (no result: WNV NS2B-NS3 inh, A340 absorber, M1 agonist, Autofluor 339, M1 antagonist)
Cc1cc(S(=O)(=O)NCC(=O)O)ccc1F	M1 agonist 5 | M1 ag confirm inactive | M4 ag counter inactive
COc1ccc(C2C=C(c3cccs3)Nc3nc(CCCO)nn32)cc1 (stereo not given)	M1 agonist 288, Autofluor 339 3.9, M1 antagonist -18 (not shown: BAP1 inh) | M1 ag confirm 2868 | M4 ag counter 2408
O=C(CSc1nc(-c2ccco2)cc(C(F)(F)F)n1)Nc1ccc(C(=O)N2CCCCC2)cc1	M1 agonist 6.7 | M1 ag confirm inconclusive | M4 ag counter inconclusive
O=C(NCC(=O)N(c1ccccc1)C(C(=O)NCC1CCCO1)c1ccccc1)c1ccco1 (stereo not given)	M1 agonist 8.3 | M1 ag confirm inconclusive | M4 ag counter inactive
Cc1cccc(OCC(=O)N2CCN(C(=O)COc3cccc(C)c3)CC2)c1	none (no result: WNV NS2B-NS3 inh, A340 absorber, M1 agonist, Autofluor 339, M1 antagonist)
CC(C)(C)n1nc2c(c1NC(=O)c1cccc(C(F)(F)F)c1)CSC2	none (no result: WNV NS2B-NS3 inh, A340 absorber, M1 agonist, Autofluor 339, M1 antagonist)
CCn1c(=O)cc(OCC(=O)NCCCN2CC(C)CC(C)C2)c2ccccc21 (stereo not given)	M1 agonist 2.2 | M1 ag confirm inconclusive | M4 ag counter inconclusive
O=C(CCn1c(=O)[nH]c2ccccc2c1=O)Nc1ccccc1	M1 agonist 11 | M1 ag confirm inactive | M4 ag counter inactive
COc1cc(-c2c(C#N)c(N)nc3sc(C(=O)c4ccccc4)c(N)c23)cc(OC)c1OC	none (no result: WNV NS2B-NS3 inh, A340 absorber, M1 agonist, Autofluor 339, M1 antagonist)
COc1ccccc1NC(=O)c1ccccc1-c1nc(-c2ccccc2OC)no1	M1 agonist 7.3 | M1 ag confirm -29 | M4 ag counter inactive

Assay outcomes from PubChem BioAssay.
